PubChem BioAssay (NCI)
This is part of a sample that, as a whole, favours compounds with a hit. Of some 83,000 tested, about 20% had one in any assay.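 Values shown are percent growth following 48 h exposure of cells in 96-well plates to a single concentration of compound; below 10 was considered active.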 The source made the active and inactive calls.

Tests used:
Assay in all cases: NCI-60 one-dose screen, 48 h (100 = growth as untreated, 0 = no growth, -100 = all killed)
Conditions in all cases: 10 µM unless noted
NCI-H23 lung = system: NCI-H23 lung
NCI-H226 lung = system: NCI-H226 lung
NCI-H322M lung = system: NCI-H322M lung
NCI-H460 lung = system: NCI-H460 lung
HOP-92 NSCLC = system: HOP-92 NSCLC
NCI-H522 lung = system: NCI-H522 lung
A549/ATCC NSCLC = system: A549/ATCC NSCLC
COLO 205 colon = system: COLO 205 colon
DU-145 prostate = system: DU-145 prostate
K-562 leukemia = system: K-562 leukemia
MALME-3M melanoma = system: MALME-3M melanoma
MDA-MB-231 breast = system: MDA-MB-231 breast
RXF 393 renal = system: RXF 393 renal
SF-268 CNS = system: SF-268 CNS
SF-295 CNS = system: SF-295 CNS
SF-539 CNS = system: SF-539 CNS
UACC-257 melanoma = system: UACC-257 melanoma
M14 melanoma = system: M14 melanoma
786-0 renal = system: 786-0 renal
HOP-62 NSCLC = system: HOP-62 NSCLC

Measured: growth

N#C/C(=C\c1ccc([N+](=O)[O-])s1)c1nc2cc(Cl)ccc2s1
active: NCI-H23 lung 2.73% | NCI-H226 lung -74.1% | NCI-H460 lung 6.38% | HOP-92 NSCLC -37.8% | NCI-H522 lung -35.9% | COLO 205 colon -26.6% | K-562 leukemia 1.75% | MALME-3M melanoma -57.1% | MDA-MB-231 breast -47.2% | RXF 393 renal 6.88% | SF-539 CNS -35% | M14 melanoma -78.1%
inactive: NCI-H322M lung 99.3% | A549/ATCC NSCLC 25.1% | DU-145 prostate 57.4% | SF-268 CNS 27.9% | SF-295 CNS 91.7% | UACC-257 melanoma 55.6%

COc1cc(/C=C/C(=O)c2nc3cc(F)ccc3nc2C)cc(OC)c1OC
inactive: NCI-H23 lung 64.6% | NCI-H226 lung 103% | NCI-H322M lung 102% | NCI-H460 lung 53.5% | HOP-92 NSCLC 48.9% | NCI-H522 lung 70.3% | A549/ATCC NSCLC 65% | 786-0 renal 75.7% | COLO 205 colon 82% | DU-145 prostate 22.9% | MALME-3M melanoma 65.3% | MDA-MB-231 breast 85% | RXF 393 renal 54.5% | SF-268 CNS 89.2% | SF-295 CNS 347% | SF-539 CNS 97.5% | UACC-257 melanoma 74.1% | M14 melanoma 73.1%

N#CC(C(=O)/C(=N/NC(=O)c1ccccc1O)C(C#N)c1ccccc1)c1ccccc1 (stereo unspecified)
inactive: NCI-H23 lung 55.5% | NCI-H226 lung 70.5% | NCI-H322M lung 68.4% | HOP-92 NSCLC 40.4% | NCI-H522 lung 67.9% | A549/ATCC NSCLC 20.1% | 786-0 renal 85.9% | COLO 205 colon 105% | DU-145 prostate 39.4% | MALME-3M melanoma 87.8% | MDA-MB-231 breast 63.7% | RXF 393 renal 55.9% | SF-268 CNS 44.1% | SF-295 CNS 101% | SF-539 CNS 33.3% | UACC-257 melanoma 46.2% | M14 melanoma 46.4%

CC(=O)N1c2ccccc2NC2=C(C(=O)NC2(C)C)C1c1ccco1 (stereo unspecified)
inactive: NCI-H23 lung 91.2% | NCI-H226 lung 96.8% | NCI-H322M lung 94.9% | HOP-92 NSCLC 67.2% | NCI-H522 lung 75.7% | A549/ATCC NSCLC 96.5% | 786-0 renal 93.9% | COLO 205 colon 77.7% | DU-145 prostate 100% | K-562 leukemia 77.1% | MALME-3M melanoma 80.5% | MDA-MB-231 breast 96.4% | RXF 393 renal 58% | SF-268 CNS 77.2% | SF-295 CNS 96.6% | SF-539 CNS 94.6% | UACC-257 melanoma 75.1% | M14 melanoma 68.6%

COc1ccc(/C=N/NC(=O)c2cnn3c2NC(c2ccccc2)C3)cc1OC (stereo unspecified)
inactive: NCI-H23 lung 73.9% | NCI-H226 lung 94.1% | NCI-H322M lung 75.4% | HOP-62 NSCLC 60% | HOP-92 NSCLC 73.2% | NCI-H522 lung 42.8% | 786-0 renal 76.2% | COLO 205 colon 45.7% | DU-145 prostate 81.1% | K-562 leukemia 24.1% | MALME-3M melanoma 76.4% | MDA-MB-231 breast 66% | RXF 393 renal 78.2% | SF-268 CNS 73.7% | SF-295 CNS 36.3% | SF-539 CNS 63.4% | UACC-257 melanoma 77.9% | M14 melanoma 45.5%

O=C1c2ccc3c4c(ccc(c24)C(=O)N1CCCNCc1ccccc1)C(=O)N(CCCNCc1ccccc1)C3=O
active: NCI-H23 lung -72.9% | NCI-H226 lung -54.1% | NCI-H322M lung -37.8% | NCI-H460 lung -73.1% | HOP-92 NSCLC -12.5% | NCI-H522 lung -91.2% | A549/ATCC NSCLC -91.1% | 786-0 renal -46.3% | COLO 205 colon -43.3% | DU-145 prostate -93.6% | K-562 leukemia -47.9% | MALME-3M melanoma -58.5% | MDA-MB-231 breast -8.41% | RXF 393 renal -88.8% | SF-268 CNS -71.4% | SF-295 CNS -39.7% | SF-539 CNS -69.6% | UACC-257 melanoma -95.2% | M14 melanoma -76%

COCCCN1CC(O)=C(c2nc(-c3ccc(C)cc3)cs2)C1=N
inactive: NCI-H23 lung 96% | NCI-H226 lung 96.3% | NCI-H322M lung 97.3% | NCI-H460 lung 153% | HOP-92 NSCLC 147% | NCI-H522 lung 106% | A549/ATCC NSCLC 85.4% | 786-0 renal 94.8% | COLO 205 colon 133% | DU-145 prostate 102% | MALME-3M melanoma 101% | MDA-MB-231 breast 96.1% | RXF 393 renal 94.3% | SF-268 CNS 223% | SF-295 CNS 123% | SF-539 CNS 96.9% | UACC-257 melanoma 83.7% | M14 melanoma 100%

C#CCNC(=O)[C@]1(C)CC[C@]2(C)CC[C@@H]3C(=CC[C@H]4[C@@]3(C)CC[C@H]3C(C)(C)C(=O)CC[C@]43C)[C@@H]2C1
inactive: NCI-H23 lung 91% | NCI-H226 lung 98.7% | HOP-62 NSCLC 101% | NCI-H460 lung 97.6% | HOP-92 NSCLC 99.9% | NCI-H522 lung 79.8% | A549/ATCC NSCLC 91.6% | 786-0 renal 89.8% | COLO 205 colon 101% | DU-145 prostate 98.8% | K-562 leukemia 63.7% | MALME-3M melanoma 114% | MDA-MB-231 breast 98% | RXF 393 renal 116% | SF-268 CNS 95.7% | SF-295 CNS 107% | SF-539 CNS 102% | UACC-257 melanoma 98.7% | M14 melanoma 95.8%

O=C(CCN1CCCC1)Nc1ccc2c(NCCc3ccccc3)c3ccccc3nc2c1
active: NCI-H23 lung -40.2% | NCI-H226 lung -19.8% | NCI-H322M lung -19% | NCI-H460 lung -64.8% | HOP-92 NSCLC -14.5% | NCI-H522 lung -33.4% | A549/ATCC NSCLC -5.65% | 786-0 renal -12.4% | COLO 205 colon -37.5% | DU-145 prostate -23.3% | K-562 leukemia -17.1% | MALME-3M melanoma -92.6% | MDA-MB-231 breast -32.5% | RXF 393 renal -47.9% | SF-268 CNS -55% | SF-295 CNS -2.88% | SF-539 CNS -67.2% | UACC-257 melanoma -8.54% | M14 melanoma -61.8%

O=C(CCN1CCCC1)Nc1ccc2c(NCc3ccccc3)c3ccccc3nc2c1
inactive: SF-295 CNS 15.5%
active: NCI-H23 lung -29.8% | NCI-H226 lung -2.39% | NCI-H322M lung -0.926% | NCI-H460 lung -34.4% | HOP-92 NSCLC -9.2% | NCI-H522 lung -28.2% | A549/ATCC NSCLC -19.7% | 786-0 renal 5.35% | COLO 205 colon -41.6% | DU-145 prostate -25% | K-562 leukemia -14.3% | MALME-3M melanoma -18.5% | MDA-MB-231 breast -14.9% | RXF 393 renal -16% | SF-268 CNS -2.23% | SF-539 CNS 5.91% | UACC-257 melanoma 1.08% | M14 melanoma 7.61%

CCCCCC(=O)Oc1ccc(/C(=C(\C)c2ccccc2)c2ccc(OCCN3CCCCC3)cc2)cc1
inactive: NCI-H23 lung 74.9% | NCI-H226 lung 93.5% | NCI-H322M lung 83.8% | NCI-H460 lung 82.1% | HOP-92 NSCLC 91.2% | NCI-H522 lung 70.1% | A549/ATCC NSCLC 77.5% | 786-0 renal 69.9% | COLO 205 colon 34.4% | DU-145 prostate 97.2% | K-562 leukemia 20.1% | MALME-3M melanoma 68% | MDA-MB-231 breast 95% | RXF 393 renal 82.7% | SF-268 CNS 84.5% | SF-295 CNS 84.2% | SF-539 CNS 59.4% | UACC-257 melanoma 72.4% | M14 melanoma 65.9%

COc1cc2c(=O)n(CCCN(C)C)c3c4cc5c(cc4ccc3c2cc1OC)OCO5
inactive: NCI-H23 lung 58.6% | NCI-H226 lung 52.8% | NCI-H322M lung 61.6% | NCI-H460 lung 18.2% | HOP-92 NSCLC 67.7% | NCI-H522 lung 53.9% | A549/ATCC NSCLC 41.8% | 786-0 renal 62.8% | COLO 205 colon 49% | DU-145 prostate 63.5% | K-562 leukemia 56.3% | MALME-3M melanoma 67.8% | MDA-MB-231 breast 67% | RXF 393 renal 45.3% | SF-268 CNS 50.4% | SF-295 CNS 42.5% | SF-539 CNS 46.2% | UACC-257 melanoma 93.1%

NC(=O)Nc1ccc(-n2cnc3cc(-c4ccc(O)cc4)ccc32)cc1
active: COLO 205 colon -20.8%
inactive: NCI-H23 lung 103% | NCI-H226 lung 110% | NCI-H460 lung 102% | HOP-92 NSCLC 149% | NCI-H522 lung 73.3% | A549/ATCC NSCLC 96.8% | 786-0 renal 109% | DU-145 prostate 107% | K-562 leukemia 89.3% | MALME-3M melanoma 98.4% | MDA-MB-231 breast 107% | RXF 393 renal 123% | SF-268 CNS 96.3% | SF-295 CNS 97.4% | SF-539 CNS 67.2% | UACC-257 melanoma 112% | M14 melanoma 91.6%

CC(=O)CCC(=O)OCc1cc(=O)c(O)co1
inactive: NCI-H23 lung 92.8% | NCI-H226 lung 109% | NCI-H460 lung 112% | HOP-92 NSCLC 105% | NCI-H522 lung 96% | A549/ATCC NSCLC 101% | 786-0 renal 99.8% | COLO 205 colon 125% | DU-145 prostate 102% | K-562 leukemia 102% | MALME-3M melanoma 95.5% | MDA-MB-231 breast 110% | RXF 393 renal 113% | SF-268 CNS 97.7% | SF-295 CNS 103% | SF-539 CNS 110% | UACC-257 melanoma 99.7% | M14 melanoma 99.4%

Cc1nn(-c2ccccc2)c(Cl)c1/C=N\N=c1/sc2ccccc2n1C
inactive: NCI-H23 lung 100% | NCI-H226 lung 105% | HOP-92 NSCLC 84.5% | NCI-H522 lung 97.7% | A549/ATCC NSCLC 85.1% | 786-0 renal 92.6% | COLO 205 colon 109% | DU-145 prostate 108% | MALME-3M melanoma 112% | MDA-MB-231 breast 93.2% | RXF 393 renal 109% | SF-268 CNS 101% | SF-295 CNS 109% | SF-539 CNS 97.5% | UACC-257 melanoma 97.1% | M14 melanoma 99.8%

O=[N+]([O-])c1cc(Br)c2cccc3c2c1CC3
inactive: NCI-H23 lung 106% | NCI-H226 lung 103% | HOP-62 NSCLC 118% | NCI-H460 lung 106% | HOP-92 NSCLC 97.1% | NCI-H522 lung 108% | A549/ATCC NSCLC 98.5% | 786-0 renal 96.5% | COLO 205 colon 118% | DU-145 prostate 112% | K-562 leukemia 100% | MALME-3M melanoma 120% | MDA-MB-231 breast 87.1% | RXF 393 renal 110% | SF-268 CNS 109% | SF-295 CNS 116% | SF-539 CNS 103% | UACC-257 melanoma 106% | M14 melanoma 104%
